Assay results published in the antibiotic and cytotoxicity screens of Wong et al. (2023).
Hit rate of the full screen: of about 39,000 compounds, about 3,300 (8.5%) were called active. The sample holds actives, similar compounds and a random draw of the others, so the mix is not that of the screen.

test system: HepG2; assay: cytotoxicity call (relative viability < 0.9); settings: 10 µM

Row | Structure (SMILES) | cytotoxicity call
1 | C[C@@H]1CN([C@@H](C)CO)C(=O)Cc2cc(NC(=O)Nc3ccc(C(F)(F)F)cc3)ccc2O[C@@H]1CN(C)Cc1ccc(-c2ccccc2)cc1 | active
2 | COCC#Cc1ccc([C@H]2[C@H]3CN(C(=O)CN4CCOCC4)CC(=O)N3[C@H]2CO)cc1 | inactive
3 | C[C@H](CO)N1C[C@H](C)[C@H](CN(C)S(=O)(=O)c2ccc(Cl)cc2)Oc2ccc(NC(=O)Nc3ccc(C(F)(F)F)cc3)cc2C1=O | active
4 | O=C1C=C(O)C(=O)c2ccccc21 | inactive
5 | C[C@@H]1CCCCO[C@@H](CN(C)Cc2ccccc2)[C@H](C)CN([C@@H](C)CO)C(=O)c2cc(NC(=O)CCC(F)(F)F)ccc2O1 | inactive
6 | C[C@@H]1CCCCO[C@@H](CN(C)S(=O)(=O)c2cccs2)[C@@H](C)CN([C@H](C)CO)C(=O)c2cc(NC(=O)c3ccccc3)ccc2O1 | inactive
7 | C[C@@H]1CN([C@H](C)CO)C(=O)c2cc(NS(=O)(=O)c3ccc(Cl)cc3)ccc2O[C@@H]1CN(C)Cc1ccc(Cl)c(Cl)c1 | active
8 | C[C@H](CO)N1C[C@H](C)[C@H](CN(C)Cc2ccc3c(c2)OCO3)Oc2c(NS(C)(=O)=O)cccc2C1=O | inactive
9 | C#CCN([C@H](/C=C/C1CC1)[C@@H](O)Cc1ccccc1)[C@@H](Cc1ccc(-n2cc(COc3ccccc3/C=C(C)/C=C/C(=O)NO)nn2)cc1)C(=O)OC | inactive
10 | Oc1c(Br)cc(Br)c2cccnc12 | active
11 | C[C@H]1CCCCO[C@@H](CN(C)Cc2ccc(C(F)(F)F)cc2)[C@@H](C)CN([C@@H](C)CO)C(=O)c2cc(NS(=O)(=O)c3cccs3)ccc2O1 | inactive
12 | CC(C)NC(=O)N(C)C[C@@H]1Oc2c(NC(=O)Nc3ccc4c(c3)OCO4)cccc2C(=O)N([C@H](C)CO)C[C@H]1C | inactive
13 | COc1cc(C(=O)N2CCN(CCN3C(=O)c4cccc5cccc(c45)C3=O)CC2)cc(OC)c1OC | inactive
14 | OCc1cccnc1 | inactive
15 | Cc1noc(C)c1S(=O)(=O)N(C)C[C@@H]1Oc2ccc(NS(=O)(=O)c3ccc(F)cc3)cc2CC(=O)N([C@H](C)CO)C[C@@H]1C | inactive
16 | C[C@@H]1CN([C@@H](C)CO)C(=O)c2c(c3ccccc3n2C)-c2ccccc2CO[C@@H]1CN(C)S(=O)(=O)c1ccc(Cl)cc1 | inactive
17 | CC(C)(C)[S@@](=O)N1Cc2cc(C(=O)N3CCc4ccccc4C3)nc(-c3cccc(-c4cccnc4)c3)c2[C@H]1CCO | inactive
18 | COC1=C(OC)C(=O)C(C/C=C(\C)CC/C=C(\C)CC/C=C(\C)CC/C=C(/C)CC/C=C(\C)CC/C=C(\C)CC/C=C(\C)CC/C=C(\C)CC/C=C(\C)CCC=C(C)C)=C(C)C1=O | inactive
19 | C[C@H](CO)N1C[C@H](C)[C@@H](CN(C)Cc2ccc(Oc3ccccc3)cc2)Oc2ccc(NC(=O)NC3CCCCC3)cc2C1=O | active
20 | COc1ccc(CN(C)C[C@H]2OCCCC[C@@H](C)Oc3ccc(NC(=O)Nc4ccc(F)cc4)cc3C(=O)N([C@@H](C)CO)C[C@H]2C)cc1 | inactive
21 | Cc1cccc(S(=O)(=O)N2C[C@H](O)COC[C@H]3O[C@@H](CC(=O)NCc4ccncn4)CC[C@@H]32)c1 | inactive
22 | C[C@H]1CN([C@@H](C)CO)C(=O)c2cc(NS(=O)(=O)c3cn(C)cn3)ccc2O[C@H]1CN(C)CC1CC1 | inactive

Row | Structure (SMILES) | cytotoxicity call
23 | C[C@@H]1CCCCO[C@@H](CN(C)CC2CCCCC2)[C@@H](C)CN([C@H](C)CO)C(=O)c2cc(NS(=O)(=O)c3ccc(Cl)cc3)ccc2O1 | inactive
24 | C[C@@H]1CN([C@H](C)CO)C(=O)c2cccc(NC(=O)C3CCCCC3)c2O[C@@H]1CN(C)S(=O)(=O)c1cn(C)cn1 | inactive
25 | C[C@@H]1CN([C@H](C)CO)C(=O)c2cc(NC(=O)C3CCCCC3)ccc2O[C@@H](C)CCCCO[C@H]1CN(C)C(=O)c1ccccc1 | inactive
26 | CCOC(=O)c1c(C)cc(OC)cc1O | active
27 | C=C/C=C/[C@@H]1C(=C)CN([C@@H](Cc2ccccc2)C(=O)OC)[C@H]1[C@@H](O)CCn1cc(-c2ccc(C(=O)NO)s2)nn1 | inactive
28 | COc1ccc(S(=O)(=O)N(C)C[C@@H]2Oc3ccc(NS(=O)(=O)c4ccccc4)cc3C(=O)N([C@H](C)CO)C[C@H]2C)cc1 | inactive
29 | COc1ccc(S(=O)(=O)N(C)C[C@H]2OCCCC[C@H](C)Oc3ccc(NC(=O)Nc4ccc(C(F)(F)F)cc4)cc3C(=O)N([C@@H](C)CO)C[C@H]2C)cc1 | inactive
30 | COc1cccc(O)c1O | active
31 | C[C@@H]1CN([C@H](C)CO)C(=O)c2cc(N(C)C)ccc2O[C@@H](C)CCCCO[C@@H]1CN(C)S(C)(=O)=O | inactive
32 | Nc1ncnc2c1CCC2 | inactive
33 | COc1ccc(CN(C)C[C@H]2OCCCC[C@@H](C)Oc3ccc(NC(=O)Nc4cccc5ccccc45)cc3C(=O)N([C@@H](C)CO)C[C@@H]2C)cc1 | inactive
34 | Cc1ccc(S(=O)(=O)N[C@@H](Cc2ccccc2)C(=O)NCCCn2cc(CCC(=O)NO)nn2)cc1 | inactive
35 | CNC[C@@H]1OCCCC[C@@H](C)Oc2ccc(NS(=O)(=O)c3c(C)noc3C)cc2C(=O)N([C@H](C)CO)C[C@@H]1C | inactive
36 | CNC(=O)[C@H]1C[C@H]2CCN(S(=O)(=O)N(C)C)C[C@H]2O1 | inactive
37 | CS(=O)(=O)N1C[C@@H]2COC[C@@]2(CN2CCOCC2)C1 | inactive
38 | Cc1noc(C)c1NC(=O)N(C)C[C@H]1Oc2ccc(NC(=O)c3ccncc3)cc2C(=O)N([C@@H](C)CO)C[C@H]1C | inactive
39 | CN(C)CC(=O)N[C@@H]1CC[C@H](CC(=O)O)O[C@@H]1CO | inactive
40 | O=C(C[C@H]1CC[C@H]2[C@@H](COC[C@@H](O)CN2S(=O)(=O)c2ccc(F)cc2)O1)N[C@@H]1CCN(Cc2ccccc2)C1 | inactive
41 | COCCOC(=O)N1C(=O)[C@@]2(c3cc(C#Cc4ccc(OC)cc4)ccc31)[C@H](c1ccc(OCCO)cc1)N1[C@H](c3ccccc3)[C@H](c3ccccc3)OC(=O)[C@H]1[C@@H]2C(N)=O | inactive
42 | COc1ccccc1S(=O)(=O)N(C)C[C@H]1Oc2ncc(Br)cc2C(=O)N([C@@H](C)CO)C[C@H]1C | inactive
43 | C[C@@H]1CN([C@H](C)CO)C(=O)Cc2cc(NC(=O)C3CCCCC3)ccc2O[C@@H]1CN(C)Cc1ccc(Oc2ccccc2)cc1 | inactive
